Screens deposited in PubChem BioAssay by The Scripps Research Institute Molecular Screening Center.
The entries come from a sample that favours hits as a whole.
TTR transcr act: activators of transthyretin transcription. SH-SY5Y TTR promoter Gaussia luciferase, luminescence; 100% = recombinant luciferase protein wells. activation, % at 16.7 µM. actives 1.3% (n = 92,000). AID 1117267;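 active = activation above the mean of all tested compounds plus 3 SD, cut at about 9.5% in these data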;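 note: cells exposed to compounds for one day before reading; 0% = median of all test compound wells on the plate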
HuH7 TTR inh: counter-screen for TTR activators: TTR transcription inhibitors in HuH7 cells | shares compounds with TTR transcr act | HuH7 TTR promoter-Gaussia luciferase reporter, luminescence | inhibition, % at 16.7 µM | actives 4% (n = 1,100) | AID 1117279;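 active = average inhibition above the solvent-only control wells' mean plus 3 SD, cut at about 15% in these data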;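 note: 0% = cells with DMSO only and 100% = cells with inhibitor control FD; inhibitors lower well luminescence so higher value means more inhibition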
TTR act confirm: human TTR transcription activation, confirmation; activation, % at 16.7 µM; SHSY5Y TTR promoter Gaussia luciferase, luminescence; 100% = purified Lucia enzyme wells, no cells; shares compounds with TTR transcr act; 1,100 tested, under 10 active;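 active = mean activation above a set limit taken from the earlier primary screen, cut at about 11% in these data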;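 note: 0% = DMSO-treated cells and 100% = recombinant Lucia luciferase without cells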
Numbers without * were called inactive.

SMILES | TTR transcr act | others
Cc1cccc2cc(C(c3nnnn3C(C)(C)C)N(Cc3ccco3)CC3CCCO3)c(=O)[nH]c12 (configuration not stated) | -2.2
COc1ccc([C@H]2C[C@H](O)[C@@H](n3cc(C4CC4)nn3)CN2C(=O)c2cccs2)cc1 | 1.3
COc1ccc(CNCc2ccc3c(c2)OCO3)c(OC)c1OC | 0.7
CC(C)n1nnnc1C1(C)CSCC(=O)N1Cc1cccc(F)c1 (configuration not stated) | -0.5
Nc1nnc(CSCc2ccccc2Cl)s1 | -0.2
Clc1ccc2c(SCC3CO3)c3ccccc3nc2c1 (configuration not stated) | 0.0
O=C(NCc1ccccn1)[C@@H]1CCCN1C(=O)[C@@H]1CCCN1C(=O)c1cccs1 | 3.4
CCCCNC(=O)C1C(c2ccc(C(F)(F)F)cc2)=Nc2ccccc2N1C(=O)c1ccc2nc(C)[nH]c2c1 (configuration not stated) | -0.4
COc1ccccc1NC(=O)OC1CC2CC1[C@H]1CCCCN1[C@H]2C (some centres not stated) | 0.8
COc1ccc(C2Nc3ccccc3C(=O)N2Cc2ccco2)cc1COc1ccccc1C (configuration not stated) | 1.4
CCOc1ccccc1NC(=O)Cc1coc2cc(C)ccc12 | 14.2* | HuH7 TTR inh=-25.4;TTR act confirm=2.1
CC1CN(CC(=O)Nc2nc(-c3ccc(Cl)cc3)cs2)CC(C)O1 (configuration not stated) | -3.1
COCCSc1nc(N)c2c3c(sc2n1)CN(C)CC3 | -1.2
Cc1ccc(NC(=O)CNCc2ccccc2OCC(=O)Nc2ccc(I)cc2)cc1 | 1.2
CCOC(=O)CCCNC(=O)OCCCN1CCC2(CCC(c3ccccc3)CC2)C1=O (configuration not stated) | -1.2
Cc1ncoc1C(=O)Nc1nccs1 | 10.0* | HuH7 TTR inh=-9.1;TTR act confirm=0.5
CCn1c(=O)cc(N2CCN(c3cccc(C(F)(F)F)c3)CC2)[nH]c1=O | 0.8
C=CCC[C@@H](Cc1ccc(F)cc1)C(=O)OC[C@@H](NC(=O)[C@H](CC=C)CC(=O)NCCO)C(C)(C)C | -0.3
O=C(O)Cn1cc(C(=S)N2CCCCC2)c2ccccc21 | -0.1
CN(C)c1ccc(CC(=O)N2CCCC(c3cc(C(=O)Nc4ccccc4)no3)C2)cc1 (configuration not stated) | -0.1
COC(=O)[C@]12C[C@H](CC(=O)NCc3ccc(C)o3)C(=O)N(Cc3ccccc3)C1=C[C@H](COCc1ccccc1)O[C@@H]2C | -1.2
Cc1ccc(CN2CCCCC(NC(=O)c3ccc(C)cc3)C2=O)cc1 (configuration not stated) | -0.8
CCCNc1nc(-c2cc(-c3ccc(Cl)cc3)on2)cc(C(C)C)n1 | 11.9* | HuH7 TTR inh=-12.4;TTR act confirm=0.2
COc1ccc(CNC(=O)CN2C(=O)COc3ccc(S(=O)(=O)N4CCCC4)cc32)cc1 | -0.2
CC(C)(C)c1nnc(NS(=O)(=O)c2cc(Cl)ccc2Cl)s1 | 2.0
SMILES | TTR transcr act | others
COC(=O)[C@]12C[C@H](CC(=O)NCC34CC5CC(CC(C5)C3)C4)C(=O)N(CCc3ccc(OC)c(OC)c3)C1=C[C@H](C(C)C)O[C@@H]2C1CC1 | 4.2
CN(Cc1ccccc1)C(=O)c1[nH]cnc1C(=O)NCC(=O)OC(C)(C)C | 10.6* | HuH7 TTR inh=-15.7;TTR act confirm=22.1*
COc1cccc(CN2CCNC(=O)C2CC(=O)NC2CCCCCCC2)c1 (configuration not stated) | -2.4
CCN(CC)S(=O)(=O)c1ccc2c(c1)nc(SC(C)C(=O)NCC1CCCO1)n2CC (configuration not stated) | 1.7
Cc1cc(C)n(CC2CC(=O)N(c3ccc(Cl)c(Cl)c3)C2=O)n1 (configuration not stated) | 11.9* | HuH7 TTR inh=-11.3;TTR act confirm=0.2
CC1=NN(Cc2ccccc2)C(=O)C1 | -1.9
CCOC(=O)C(Cc1ccccc1)CP(=O)(OC)[C@@H](C)NC(=O)OCc1ccccc1 (some centres not stated) | -0.4
CC1CCN(C(=S)c2cn(Cc3cccc(F)c3)c3ccccc23)CC1 | 10.1* | HuH7 TTR inh=-17.3;TTR act confirm=0.4
O=C(CCNC(=O)c1ccccc1)Nc1ccc(F)c(Cl)c1 | 3.2
Cn1c(=O)c2c(nc(CN3CCc4ccccc4C3)n2CCCO)n(C)c1=O | 15.5* | HuH7 TTR inh=-8.4;TTR act confirm=0.1
S=c1[nH]nc(-c2cc(-c3ccccc3)n[nH]2)n1/N=C/c1ccc(Cl)cc1 | 0.6
COc1cccc(OCc2cc(C(=O)N3CCCC3c3ccccn3)no2)c1 (configuration not stated) | -1.3
O=C(Nc1cccc(C(F)(F)F)c1)OC1CC2CC1[C@H]1CCCCN1[C@H]2Cc1ccccc1 (some centres not stated) | 4.2
O=c1cc(O)c2sc(Nc3ccc(Cl)c(F)c3)nc2[nH]1 | 9.9* | HuH7 TTR inh=17.0*;TTR act confirm=-0.5
CC(=O)c1ccc(NC(=O)C(C)OC(=O)C2CC(=O)N(c3ccc4c(c3)OCCO4)C2)cc1 (configuration not stated) | 2.1
CC(=O)Nc1c(C(=O)O)ccc(C)c1OCc1ccccc1 | -1.6
Cc1c(-c2ccc(F)cc2)[n+](=O)c2c(n1[O-])CCCCC2 | 0.9
COc1ccc2c(c1)[C@@]1(NCCc3c1[nH]c1ccc(OC)cc31)C(=O)N2C | 0.4
CCOC(=O)CNC1CC(=O)N(c2ccc(Br)cc2)C1=O (configuration not stated) | -1.9
CCc1ccccc1-n1c(SCC(=O)NC)nnc1-c1ccco1 | 0.6
O=C(NC(=S)Nc1ccccc1N1CCOCC1)c1ccc(Br)cc1 | -0.1
Cc1c(-c2ccccc2)nc(N)c(C#N)c1-c1cccnc1 | 11.7* | HuH7 TTR inh=-6.0;TTR act confirm=-0.9
C[C@@H](NC(=O)c1nc[nH]c1C(=O)NCC(=O)OC(C)(C)C)c1ccccc1 | 3.9
Cn1c(=O)c(-c2ccccc2)c(O)c2ccccc21 | -0.5
CC(=O)COc1ccc2c(C)c(C)c(=O)oc2c1 | 13.8* | HuH7 TTR inh=-9.4;TTR act confirm=8.3
SMILES | TTR transcr act | others
CCS(=O)(=O)N1CCN=C1SCc1ccccc1 | -1.8
O=C1NC(=O)C(Cc2ccc(O)cc2)N1 (configuration not stated) | -0.3
C[C@H](CO)N1C[C@H](C)[C@@H](CN(C)S(=O)(=O)c2ccc3ccccc3c2)OCc2cn(nn2)CCCC1=O | 0.3
CN1C(c2ccccc2)CC2CN(c3ccccc3)C(=O)C21 (configuration not stated) | 2.2
O=C(NCc1ccccc1Cl)c1ccc2sc([C@H]3C[C@H](O)[C@@H](CO)O3)nc2c1 | 3.2
COc1cccc(NC(=O)N(C2CCCCC2)C(C)c2cccs2)c1 (configuration not stated) | 13.2* | HuH7 TTR inh=-10.8;TTR act confirm=-1.0
COC(=O)[C@H](CCSC)NC(=O)Cn1cnc(C(=O)Nc2ccc(C)c(C)c2)n1 | -0.4
Cc1cccc(C)c1NC(=O)CSc1nnc(C)n1-c1ccccc1 | -1.8
Cc1ccccc1NC(=O)Cc1nc(COC(=O)c2ncc(Cl)c(Cl)c2Cl)cs1 | 1.5
COc1ccc(N(C(=O)c2ccco2)C(C(=O)NC2CCCC2)c2ccc(N(C)C)cc2)cc1OC (configuration not stated) | 17.3* | HuH7 TTR inh=-22.5;TTR act confirm=1.5
Cc1ccccc1CN1CCCCC(NC(=O)C2CCCC2)C1=O (configuration not stated) | 0.4
Cc1cccc(NS(=O)(=O)c2ccc3c(c2)CCC(=O)N3)c1 | 2.4
O=C(CCSCCC(=O)NCC1CCCO1)NCC1CCCO1 (configuration not stated) | -0.9
COC(=O)c1scc(C)c1NS(=O)(=O)c1ccc(NC(C)=O)cc1 | 0.7
COc1cccc(-c2cc3nc(C)c(C)c(N4CCN(Cc5ccco5)CC4)n3n2)c1 | -2.5
